# Laboratory results reported in PubChem BioAssay (Tox21).
# Values joined by “and” are separate entries in the source; they are usually repeats but may differ in a detail not shown here. Identical values can stand only once. Records with an inconclusive call do not appear. Where a call stands in place of a potency, no number is given. A structure can be active in one record and inactive in another. Active and inactive are the calls of the source. Calls come from the whole dose curve; as a rule, active = well fitted inhibition curve with a large enough effect in the signal ratio in the repeat runs (not every such curve was filed as active); inconclusive = weak or mixed curves, or effect the other way; inactive = no such curve, though single readings can be large or run the other way; the % refers to the signal ratio.
# Molecular target: Estrogen receptor beta (Homo sapiens) (UniProt Q92731)
# Sequence (Q92731 whole entry, looked up): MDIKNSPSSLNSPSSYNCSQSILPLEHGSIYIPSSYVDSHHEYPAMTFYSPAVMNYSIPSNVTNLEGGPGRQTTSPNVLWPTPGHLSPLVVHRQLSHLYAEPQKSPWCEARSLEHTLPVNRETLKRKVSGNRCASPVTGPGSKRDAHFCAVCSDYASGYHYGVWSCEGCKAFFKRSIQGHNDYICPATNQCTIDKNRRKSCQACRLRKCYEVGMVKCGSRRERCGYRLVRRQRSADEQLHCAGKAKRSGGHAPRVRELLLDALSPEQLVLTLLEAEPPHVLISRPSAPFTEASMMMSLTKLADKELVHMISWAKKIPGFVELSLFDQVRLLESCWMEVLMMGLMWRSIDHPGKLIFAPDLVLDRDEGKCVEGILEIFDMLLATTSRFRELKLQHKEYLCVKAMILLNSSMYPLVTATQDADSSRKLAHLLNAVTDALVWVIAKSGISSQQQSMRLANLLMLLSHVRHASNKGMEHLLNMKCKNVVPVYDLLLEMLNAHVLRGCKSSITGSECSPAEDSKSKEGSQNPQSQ
# Assay: qHTS assay to identify small molecule antagonists of the estrogen receptor beta (ER-beta) signaling pathway (AID 1259378)
# Conditions: ER-beta-UAS-bla HEK293T, beta-lactamase FRET ratio, 16 h; series mostly up to 92.4 µM; activity, negative = inhibition: at the top concentration
# Excerpt: National Center for Advancing Translational Sciences [NCATS]
# NIH Chemical Genomics Center [NCGC]
# U.S. Environmental Protection Agency [EPA]
# National Institutes of Environmental Health Sciences [NIEHS]
# National Toxicology Program [NTP]
# U.S. Food and Drug Administration [FDA]
# Estrogen receptor (ER), a nuclear hormone receptor, plays an important role in development, metabolic homeostasis and reproduction. Two subtypes of ER, ER-alpha and ER-beta, have similar expression patterns with some uniqueness in both types. Endocrine disrupting chemicals (EDCs) and their interactions with steroid hormone receptors like ER causes disruption of normal endocrine function. To identify the compounds that inhibit ER signaling, an ER-beta-UAS-bla GripTite cell line (Life Technologies, Madison, WI, USA) containing a beta-lactamase reporter gene under the control of an UAS response element was used to screen Tox21 10K compound library.
# Tox21 Assay Protocol Summary:
# ER-beta-UAS-bla HEK293T cells were dispensed at 2,000 cells/4 uL of assay medium containing 2% charcoal stripped FBS per well into black wall/clear-bottom 1536-well plates using a Multidrop Combi (ThermoFisher Scientific, Waltham, MA) dispenser. After the assay plates were incubated at a 37C and 5% CO2 for 6 hr, 23 nL of compounds dissolved in DMSO, positive controls or DMSO only was transferred to the assay plate by a Pintool station (Kalypsys, San Diego, CA), followed by addition of 1 uL (1nM as final concentration) of 17-beta-estradiol (E2) in assay medium using a BioRAPTR FRD (Flying Reagent Dispenser, Aurora Discovery, San Diego, CA). The plates were incubated at 37C and 5% CO2 for 16 hr. Then 1 uL of LiveBLAzerTM B/G FRET substrate was added using a Flying Reagent Dispenser, the plates were incubated at room temperature for 2 hours, and fluorescence intensity was measured by an Envision plate reader (PerkinElmer, Shelton, CT).
# Potency is the fitted concentration of half-maximal effect.
Structure (SMILES),Potency,"activity, negative = inhibition"
CCOc1ccc(NC(C)=O)cc1,inactive,–
C=C(C)C(=O)OCC(C)O (stereo not drawn),inactive,–
CN(C)CCOC(C)(c1ccccc1)c1ccccn1 (stereo not drawn),inactive,–
O=CC(=O)c1ccccc1,–,2.85% (inactive)
CCN(CC)C(=O)c1cccc(C)c1,inactive,–
O=S1(=O)OC(c2ccc(O)cc2)(c2ccc(O)cc2)c2ccccc21,inactive,–
NS(=O)(=O)c1cc2c(cc1Cl)NCNS2(=O)=O,inactive,–
NC(=O)c1cccnc1,inactive,–
CNNCc1ccc(C(=O)NC(C)C)cc1,inactive,–
CC(C)C(=O)Nc1ccc([N+](=O)[O-])c(C(F)(F)F)c1,54.5 µM (active) and inactive,–
NC1CCCCC1,inactive,–
C1=CC2C3C=CC(C3)C2C1 (stereo not drawn),–,-2.64% (inactive)
CC1(C)O[C@@H]2C[C@H]3[C@@H]4CCC5=CC(=O)C=C[C@]5(C)[C@@]4(F)[C@@H](O)C[C@]3(C)[C@]2(C(=O)CO)O1,inactive,–
NS(=O)(=O)O,inactive,–
O=C(O)CC(O)C(=O)O (stereo not drawn),inactive,–
Cc1c(C(=O)O)c(O)cc2c1C(=O)c1c(O)c([C@@H]3O[C@H](CO)[C@@H](O)[C@H](O)[C@H]3O)c(O)c(O)c1C2=O,inactive,–
CCCCCCCC(=O)OCC(COC(=O)CCCCCCC)OC(=O)CCCCCCC,inactive,–
CCCCOC(=O)c1ccc(O)cc1,19.3 µM (active),–
C/C=C/C=C/C(=O)O,inactive,–
COc1ccc(C(Cl)=C(c2ccc(OC)cc2)c2ccc(OC)cc2)cc1,433 nM (active) and 668 nM (active),–
CC(C)NCC(O)c1ccc(O)c(O)c1 (stereo not drawn),inactive,–
O=c1[nH]cc(F)c(=O)[nH]1,inactive,–
OC[C@H]1O[C@H](O[C@]2(CCl)O[C@H](CCl)[C@@H](O)[C@@H]2O)[C@H](O)[C@@H](O)[C@H]1Cl,inactive,–
CN(C)CCOC(c1ccccc1)c1ccccc1,inactive,–
Nc1ccc(S(N)(=O)=O)cc1,inactive,–
C1CCC(C(CC2CCCCN2)C2CCCCC2)CC1 (stereo not drawn),18.8 µM (active),–
Nc1c2c(nc3ccccc13)CCCC2,inactive,–
Cc1cn([C@H]2C=C[C@@H](CO)O2)c(=O)[nH]c1=O,inactive,–
